Here are results for 40 molecules from PubChem BioAssay (Tox21).

Records with an inconclusive call do not appear. Entries that show only a call come without a potency. A number with no mark means an inactive call. Activity calls are given as the source filed them. Calls come from the whole dose curve.
Potency is the fitted concentration of half-maximal effect.

Chain of Muscarinic acetylcholine receptor M1 (Homo sapiens) (P11229 whole entry, looked up): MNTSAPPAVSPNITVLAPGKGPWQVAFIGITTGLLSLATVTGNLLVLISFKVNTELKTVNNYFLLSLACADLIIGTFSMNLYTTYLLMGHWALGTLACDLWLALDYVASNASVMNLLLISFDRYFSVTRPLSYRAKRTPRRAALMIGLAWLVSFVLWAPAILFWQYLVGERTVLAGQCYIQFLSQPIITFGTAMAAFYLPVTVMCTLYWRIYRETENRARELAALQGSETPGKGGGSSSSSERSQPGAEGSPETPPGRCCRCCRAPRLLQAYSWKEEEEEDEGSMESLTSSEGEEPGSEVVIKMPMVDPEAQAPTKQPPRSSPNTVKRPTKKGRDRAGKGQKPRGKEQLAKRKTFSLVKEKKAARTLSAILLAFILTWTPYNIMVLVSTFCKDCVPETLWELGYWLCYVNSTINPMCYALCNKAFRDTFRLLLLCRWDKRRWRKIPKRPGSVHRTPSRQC

The target of the experiment is Muscarinic acetylcholine receptor M1 (Homo sapiens) (UniProt P11229). Nature of the experiment: Cholinergic receptor muscarinic 1 (CHRM1) small molecule antagonists, cell-based qHTS assay (AID 1963588). Note: nearly all actives have a fitted effect of over 40% in size. The note with it: CHRM1-CHO antagonist mode, calcium flux fluorescence; series mostly up to 61.5 µM. An excerpt:
National Center for Advancing Translational Sciences [NCATS]
Division of Preclinical Innovation [DPI]
U.S. Environmental Protection Agency [EPA]
National Institutes of Environmental Health Sciences [NIEHS]
National Toxicology Program [NTP]
U.S. Food and Drug Administration [FDA]
The CHRM1 is a muscarinic receptor. This receptor plays a crucial role in learning and memory processes and has long been identified as a promising therapeutic target for the improvement of cognitive decline in Alzheimer's disease (AD). The CHRM1-CHO cell line stably expressing human muscarinic acetylcholine receptor M1 (CHRM1) can be used for screening agonists and antagonists of interactions between CHRM1 and its ligands. The CHRM1-CHO Calcium Flux Assay is a homogeneous fluorescence-based assay for detecting the intracellular calcium level using FDSS kinetic plate reader system.
Tox21 Assay Protocol Summary:
CHRM1-CHO cells were dispensed at 1000 cells/3uL/well in 1536-well black-clear bottom plates using a Multidrop Dispenser. After the assay plates were incubated at a 37 C/5% CO2 incubator for 18 h, 3 uL of Dye Loading Buffer was transferred to the assay plate by a Flying Reagent Dispenser. The assay plates were incubated at 37 C for 1h. For antagonist mode, 23 nL of compounds dissolved in DMSO, positive controls or DMSO only was transferred to the assay plate by a pin tool. After 5 min incubation at room temperature, 1.5 uL of acetylcholine at 50nM was added to each well. The fluorescence intensity in the plates was measured using FDSS 7000EX kinetic plate reader for 3 min at 1 sec intervals. Each test compound was measured at 15 concentrations in three independent runs.
A general note: Quantitative high-throughput screening tests each substance at several concentrations.
`CCCCCCC(=O)OCC`: the Potency result is “inactive”.

Consider `COc1cc2c(cc1OC)C(C(C(=O)N(CCc1ccc(OC)c(OC)c1OC)CCc1ccc(OC)c(OC)c1OC)c1ccccc1)=NCC2` (stereo not given), for which the Potency result is “inactive”.

With `Cc1ccccc1C(=O)O`, the Potency entry is “inactive”.

With `CCCCCCCCCCOCC(O)CN` (stereo not given), the Potency entry is “inactive”.

In the case of `Cc1cccc(C)c1NC(=O)c1ccccc1C(=O)O`, the Potency entry is “inactive”.

Consider `CC(C)(Oc1ccc(Cl)cc1)C(=O)OCCCOC(=O)C(C)(C)Oc1ccc(Cl)cc1`, for which the Potency result was “inactive”.

As to `CN(C)C(=O)CNC(=O)Cc1ccccc1`, the Potency result was “inactive”.

On to `COc1cc(NS(=O)(=O)c2ccc(N)cc2)ncn1`, for which the Potency result is “inactive”.

On to `CC(C)C/C=C(\C=O)c1ccccc1`, for which the Potency entry is “inactive”.

As for `C=C(C)C(=O)OCCOCC`, the Potency result is “inactive”.

`O=Cc1c2ccccc2c(Cl)c2ccccc12`: the Potency entry is “inactive”.

In the case of `Oc1cn2c(n1)Nc1ccc(Cl)c(Cl)c1C2`, the activity, negative = inhibition is -10.4% [at 12.6 µM].

With `O=S(=O)(O)CCO`, the Potency entry is “inactive”.

As for `CCCCCCCCCCCSCC(=O)O`, the Potency result was “inactive”.

Consider `CC(C)Cc1nccs1`, for which the Potency result is “inactive”.

`COc1ccc(CCC(=O)c2c(O)cc(O[C@@H]3O[C@H](CO)[C@@H](O)[C@H](O)[C@H]3O[C@@H]3O[C@@H](C)[C@H](O)[C@@H](O)[C@H]3O)cc2O)cc1O`: the Potency result was “inactive”.

With `CCCCOC(=O)CC`, the Potency entry is “inactive”.

Turning to `Cc1occc(=O)c1OC(=O)C(C)C`, the Potency result was “inactive”.

As to `CCCCCCCCC(C)=O`, the Potency result was “inactive”.

Take `CN1CN(C)CN(C)C1`: the Potency result is “inactive”.

`Cc1cc(F)ccc1-c1cc(N2CC[C@@H](O)[C@H]2CO)ncc1N(C)C(=O)C(C)(C)c1cc(C(F)(F)F)cc(C(F)(F)F)c1`: the Potency entry is “inactive”.

`Clc1cc(Cl)c(-c2c(Cl)c(Cl)cc(Cl)c2Cl)cc1Cl`: the Potency entry is “inactive”.

With `CN1Cc2cc(C(=O)N3CCC(C4CCNCC4)CC3)ccc2N[C@@H](CC(=O)O)C1=O`, the Potency was 1630 nM (active).

As for `Cc1ccc(-n2nc(C(C)(C)C)cc2NC(=O)Nc2ccc(OCCN3CCOCC3)c3ccccc23)cc1`, the Potency result was “inactive”.

Turning to `O=C1CCCCCCCCCCCCCC1`, the Potency result was “inactive”.

As for `O=C(CO)[C@@H](O)[C@H](O)[C@@H](O)CO`, the Potency result was “inactive”.

Regarding `O[C@@H](CNC[C@H](O)[C@H]1CCc2cc(F)ccc2O1)[C@@H]1CCc2cc(F)ccc2O1`, the Potency entry is “inactive”.

Turning to `CCCCCCCCOC(C)=O`, the Potency result is “inactive”.

As for `CCCCCCCCCC(=O)OCC`, the Potency entry is “inactive”.

Consider `OCC(O)c1ccccc1` (stereo not given), for which the Potency entry is “inactive”.

In the case of `O=C1c2ccccc2S(=O)(=O)N1CCCCN1CCN(c2ncccn2)CC1`, the Potency entry is “inactive”.

As for `O=C(O)CCC(=O)OC[C@@H](NC(=O)C(Cl)Cl)[C@H](O)c1ccc([N+](=O)[O-])cc1`, the Potency result is “inactive”.

For the molecule `CSc1cnc(C)cn1`, the Potency entry was “inactive”.

For the molecule `c1cc[nH]c1`, the Potency result is “inactive”.

Regarding `O=C1c2cccc(O)c2C(=O)c2c(O)cc(CO)cc21`, the Potency entry is “inactive”.

On to `BrCCCCCBr`, for which the Potency result was “inactive”.

For the molecule `CC1CCc2cc(F)cc3c(=O)c(C(=O)O)cn1c23` (stereo not given), the Potency entry is “inactive”.

`Cc1cc(S(=O)(=O)O)ccc1N=Nc1c(O)ccc2ccccc12`: the Potency entry was “inactive”.

Regarding `C=C(C)C(=O)OCCCCCCCCCCOC(=O)C(=C)C`, the Potency entry is “inactive”.

Consider `Cc1ccc(C=O)s1`, for which the Potency result was “inactive”.
